Shiga inhibitor: Shiga toxin inhibition | Vero cells, Shiga toxin protein synthesis inhibition reporter | inhibition, % at 38.7 µM | 290,000 compounds, 9.2% hits | AID 2315; in the data active = inhibition mostly above about 28%, no sharp cut-off; inactive = mostly below about 43%; note: 0% is about no effect
CHX counter: counter-screen for Shiga toxin inhibitors: cycloheximide protein synthesis inhibition; cell reporter, cycloheximide protein synthesis inhibition counterscreen; max response, %; 300,000 compounds, 12% hits; in the data active = max response mostly above about 13%, no sharp cut-off; inactive = mostly below about 14%; note: read at 38.3 µM for the half of the compounds with a filed dose; 0% is about no effect
AmpC detergent: inhibitors of E. coli AmpC beta-lactamase with detergent; P00811; AmpC hydrolysis of nitrocefin, absorbance 480 nm, 0.01% Triton; Potency, µM (highest dose often 114 µM), for the others: at the top dose activity change, negative = inhibition, usual class: inhibitors; 370,000 compounds, 0.041% hits;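 note: potency is the fitted concentration of half-maximal effect; 0% = no-compound wells and -100% = no-enzyme wells; nearly all actives have a fitted effect of over 25% in size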
Target sequence (P00811 whole entry, looked up): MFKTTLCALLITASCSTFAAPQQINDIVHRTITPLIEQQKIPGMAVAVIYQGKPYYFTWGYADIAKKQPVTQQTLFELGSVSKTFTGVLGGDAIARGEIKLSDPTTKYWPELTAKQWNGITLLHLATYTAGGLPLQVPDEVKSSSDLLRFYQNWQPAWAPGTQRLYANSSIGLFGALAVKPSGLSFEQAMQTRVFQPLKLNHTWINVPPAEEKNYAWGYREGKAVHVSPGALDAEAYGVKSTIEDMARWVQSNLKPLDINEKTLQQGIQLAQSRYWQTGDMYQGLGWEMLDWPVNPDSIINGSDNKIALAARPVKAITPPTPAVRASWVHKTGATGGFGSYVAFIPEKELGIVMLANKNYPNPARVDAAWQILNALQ
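20 mM phosphate pH 7.0 + 0.01% (detergent screen) or 0.0001% Triton X-100; 5.3 nM AmpC reagent; cpd preinc 15 min RT; nitrocefin (800 uM stock) to start; A480 q20 s × 4 min; Activity was normalised to no-enzyme and no-compound control wells.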
AmpC no deterg: blocks E. coli AmpC beta-lactamase in detergent-free assay; P00811; AmpC nitrocefin hydrolysis, absorbance 480 nm, 0.0001% Triton; Potency, µM (series often up to 57.1 µM), for inactives: at the top dose activity change, negative = inhibition, usual class: inhibitors; AID 485341; 330,000 compounds, 0.52% hits;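 note: potency is the fitted concentration of half-maximal effect; plate controls were no compound for no effect and no enzyme for full effect; nearly all actives have a fitted effect of over 20% in size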
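AmpC (5.3 nM in the dispensed reagent) in 20 mM phosphate pH 7.0 with 0.01% (detergent screen) or 0.0001% Triton X-100 was preincubated with compounds for 15 min at room temperature. Nitrocefin was then added from an 800 uM solution, and hydrolysis was followed at 480 nm.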
SARS PLpro yeast: SARS-CoV PLP inhibition in yeast; S. cerevisiae expressing SARS-CoV PLpro, growth rescue; Potency, µM (doses to about 32.9 µM), inactives show at the highest dose activity, positive = growth rescue, usual class: activators; 330,000 compounds, 0.19% hits; AID 485353; calls by dose curve; note: potency is the fitted concentration of half-maximal effect; 0% is about no effect; nearly all actives have a fitted effect of over 55% in size
AMA1-RON2 inh: disrupts binding of P. falciparum AMA1 to RON2; AlphaScreen AMA1-biotinylated RON2 peptide binding; Potency, µM (titrated, usually from 58.2 µM), for the others: at the highest dose activity change, negative = inhibition, actives largely listed as inhibitors; 360,000 compounds, 0.2% hits; AID 720542;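 note: potency is the fitted concentration of half-maximal effect; 0% = vehicle wells and -100% = peptide control; nearly all actives have a fitted effect of over 45% in size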
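AMA1 (3D7) with his tag at 25 nM final met compounds first, then biotinylated RON2 peptide at 25 nM; detection used donor plus acceptor beads, 10 µg/mL apiece, read by AlphaScreen after 30 min at room temperature.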
Active calls of the source: *; [ ] = remark or other dose. Many of the other results were omitted from the sample, so hits are more common in it than they were. Unless noted, calls come from the whole dose curve; as a rule, active = well fitted curve in the direction sought with a large enough effect; inconclusive = small, poorly fitted or top-dose-only effect, or another doubt; inactive = no such curve, though single readings can be large; an effect the other way counts as inactive or inconclusive.

What do the screens show for `COc1cccc(C(=O)Nc2ccc(C(=O)c3ccncc3)cc2)c1`?
Shiga inhibitor: 4; CHX counter: 17*; AmpC detergent: 3%; AmpC no deterg: -28%; SARS PLpro yeast: -5%; AMA1-RON2 inh: 3%

How did Cc1cccc(COC[C@H](Cc2ccccc2)N2CCN(C(=O)c3cccc(C)c3)CCC2=O)c1 do in these assays?
Shiga inhibitor: -11; CHX counter: -3; AMA1-RON2 inh: -3%

What do the screens show for `O=C(c1ccccc1)c1ccccc1`?
Shiga inhibitor: -3; CHX counter: 3; AmpC detergent: 6%; AmpC no deterg: -4%; SARS PLpro yeast: -2%; AMA1-RON2 inh: -2%

Results for O=C(CCN1C(=O)/C(=C/C=C/c2ccccc2)SC1=S)Nc1ccccn1 ?
Shiga inhibitor: -23; CHX counter: -10; AmpC detergent: -9%; AmpC no deterg: -24%; SARS PLpro yeast: 1%; AMA1-RON2 inh: -12%

How did Cc1cc(C)n(C(=O)CNc2ccc(C)c(C)c2)n1 do in these assays?
Shiga inhibitor: 29; CHX counter: 32*; AmpC detergent: 5%; AmpC no deterg: -15%; SARS PLpro yeast: 2%; AMA1-RON2 inh: -14%

How did Cc1occc1C(=O)N/N=C/c1cccs1 do in these assays?
Shiga inhibitor: 84*; CHX counter: 33*; AmpC detergent: 1%; AmpC no deterg: -12%; SARS PLpro yeast: -10%; AMA1-RON2 inh: 35%

Results for C=CCNC(=S)Nc1ccc2nc(C)c(C)nc2c1 ?
Shiga inhibitor: 61; CHX counter: 27*; AmpC detergent: -3%; AmpC no deterg: -20%; SARS PLpro yeast: 5%; AMA1-RON2 inh: 8%

Results for COc1cc(OC)cc(C(=O)NNC(=O)c2cc3ccccc3cc2O)c1 ?
Shiga inhibitor: -6; CHX counter: -2; AmpC detergent: 3%; AmpC no deterg: -37%; SARS PLpro yeast: 18%; AMA1-RON2 inh: 99%

How did O=C(NCc1cccnc1)c1ccc(COc2ccc3c(c2)CCC3)o1 do in these assays?
Shiga inhibitor: -5; CHX counter: 5; AmpC detergent: -21%; AmpC no deterg: 88%; SARS PLpro yeast: -6%; AMA1-RON2 inh: -27%

How did C=CCn1c(-c2ccc(OC)cc2)csc1=Nc1c(C)n(C)n(-c2ccccc2)c1=O do in these assays?
Shiga inhibitor: -22; CHX counter: -4; AmpC detergent: -7%; AmpC no deterg: 75%; SARS PLpro yeast: 1%; AMA1-RON2 inh: -10%

How did NC(=O)c1ccccc1NC(=O)/C=C/c1c(Cl)cccc1Cl do in these assays?
Shiga inhibitor: 143*; CHX counter: 27*; AmpC detergent: -4%; AmpC no deterg: -20%; SARS PLpro yeast: 1%; AMA1-RON2 inh: -6%

What do the screens show for `CN(Cc1ccccc1)C(=O)c1ccc(Nc2nc(C(N)Cc3ccc(C(F)(F)F)cc3)cs2)nc1` (centres undefined)?
AMA1-RON2 inh: 69%

Results for O=C(c1ccc(Br)o1)N1CCN=C1SCc1cccnc1 ?
Shiga inhibitor: 7; CHX counter: -3; AmpC detergent: -10%; AmpC no deterg: -17%; SARS PLpro yeast: 5%; AMA1-RON2 inh: 0%

How did CCCC(=O)N1CCN(c2nc3ccc(Cl)cc3s2)CC1 do in these assays?
Shiga inhibitor: 50*; CHX counter: 43*; AmpC detergent: -8%; AmpC no deterg: 111%; SARS PLpro yeast: -6%; AMA1-RON2 inh: -3%

How did COc1ccccc1-n1nnnc1SCC(=O)Nc1oc(C)c2c(C)n[nH]c(=O)c12 do in these assays?
AmpC detergent: -13%; AmpC no deterg: -30%; SARS PLpro yeast: 2%; AMA1-RON2 inh: 19%

What do the screens show for `Cc1cccc(C)c1OCc1cc(C(=O)N2CCN(c3ccccn3)CC2)no1`?
Shiga inhibitor: 46*; CHX counter: 44*; AmpC detergent: -17%; AmpC no deterg: 94%; SARS PLpro yeast: -10%; AMA1-RON2 inh: 2%

Results for Nc1ccccc1C(=O)Nc1cccc2ccccc12 ?
Shiga inhibitor: 36*; CHX counter: 35*; AmpC detergent: -15%; AmpC no deterg: -36%; SARS PLpro yeast: -2%; AMA1-RON2 inh: 3%

How did CCC(C)C(=O)Nc1nnc(CCc2ccccc2)s1 (centres undefined) do in these assays?
Shiga inhibitor: 27; CHX counter: 19*; AmpC detergent: 7%; AmpC no deterg: 4%; SARS PLpro yeast: 1%; AMA1-RON2 inh: 4%

Results for CC(=O)Nc1nc2c(F)cccc2s1 ?
AMA1-RON2 inh: -4%

How did CCc1cc(C(=O)N2CCN(c3ccccc3OC)CC2)sc1C do in these assays?
Shiga inhibitor: 2; CHX counter: 2; AmpC detergent: 3%; AmpC no deterg: 50%; SARS PLpro yeast: 2%; AMA1-RON2 inh: -3%

How did CC(C)NC(=O)COc1ccc(OCc2ccccc2)cc1 do in these assays?
Shiga inhibitor: 29; CHX counter: 20*; AmpC detergent: -4%; AmpC no deterg: -15%[11.4 µM]; SARS PLpro yeast: -1%; AMA1-RON2 inh: -2%

Results for COC(=O)c1ccccc1NC1=C/C(=N\S(=O)(=O)c2cccs2)c2ccccc2C1=O ?
Shiga inhibitor: 41; CHX counter: 28*; AmpC detergent: 0%; AmpC no deterg: -55%; SARS PLpro yeast: -12%; AMA1-RON2 inh: 3.2µM*

How did Cn1ncc2c(Nc3ccc(Cl)c(Cl)c3)ncnc21 do in these assays?
Shiga inhibitor: 35; CHX counter: 36*; AmpC detergent: -2%; AmpC no deterg: -2%; SARS PLpro yeast: 5%; AMA1-RON2 inh: -6%

Results for Cc1ccccc1C(=O)NNC(=S)NC(=O)c1ccccc1 ?
Shiga inhibitor: 28*; CHX counter: 17*; AmpC detergent: inconclusive; AmpC no deterg: -45%; SARS PLpro yeast: -62%; AMA1-RON2 inh: 61%

How did CCOC(=O)c1[nH]c(C)c(C(=O)OCCOc2cccc(C)c2)c1C do in these assays?
Shiga inhibitor: 10; CHX counter: 22*; AmpC detergent: -11%; AmpC no deterg: -28%; SARS PLpro yeast: 23%; AMA1-RON2 inh: -14%

Results for C=CCNC(=O)COc1ccc(Br)cc1Cl ?
Shiga inhibitor: 56; CHX counter: 33*; AmpC detergent: inconclusive; AmpC no deterg: -8%; SARS PLpro yeast: 1%; AMA1-RON2 inh: -18%

How did CNc1nn(-c2cccc(Cl)c2)nc1N do in these assays?
Shiga inhibitor: 90*; CHX counter: 47*; AmpC detergent: 2%; AmpC no deterg: -16%; SARS PLpro yeast: -28%; AMA1-RON2 inh: -23%

How did Nc1ccccc1-c1nc2ccccc2[nH]1 do in these assays?
Shiga inhibitor: 92*; CHX counter: 45*; AmpC detergent: -3%; AmpC no deterg: -45%; SARS PLpro yeast: -13%; AMA1-RON2 inh: 69%

Bioassay records deposited in PubChem BioAssay by National Center for Advancing Translational Sciences (NCATS).
